# Screens (PubChem BioAssay)
# Rows were chosen to be rich in hits. Some 2.7% of all compounds tested hit in one or more screens of this group.
# pPAFAH inh – inhibitors of human plasma PAF acetylhydrolase (pPAFAH); recombinant pPAFAH, FP-rhodamine probe fluorescence polarization; inhibition, % at 3.39 µM; 330,000 tested, 1.5% active; Q13093;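 active = inhibition above the mean inhibition across the screen plus 3 SD, cut at about 25% in these data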;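 note: inhibitors block binding of the rhodamine activity-based probe so polarization drops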
# PAFAH1B2 FP inh – inhibitors of human PAFAH1B2; recombinant PAFAH1B2, FP-rhodamine activity probe, fluorescence polarization; inhibition, % at 3.39 µM; 340,000 tested, 1.2% active;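 active = inhibition above the mean of all tested compounds plus 3 SD, cut at about 24% in these data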
# Target sequence (P68402 whole entry, looked up): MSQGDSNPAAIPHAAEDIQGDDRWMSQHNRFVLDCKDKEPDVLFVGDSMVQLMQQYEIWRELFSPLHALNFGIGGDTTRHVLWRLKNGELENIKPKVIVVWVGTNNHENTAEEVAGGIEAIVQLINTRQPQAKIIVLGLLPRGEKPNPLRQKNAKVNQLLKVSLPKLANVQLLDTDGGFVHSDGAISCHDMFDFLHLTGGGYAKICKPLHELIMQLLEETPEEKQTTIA
# TCR-CD3 inh – human TCR-CD3 binding inhibition | 360,000 tested, 0.37% active | AID 651800 | inhibition, % at 9.4 µM | TAMRA-labeled TCR probe fluorescence, biochemical; in the data active = inhibition above about 19%;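 note: recombinant mutant TCR 2C K166C tagged with TAMRA read by polarization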
# PAFAH2 FP inh – inhibitors of human PAFAH2; AID 492956; inhibition, % at 3.39 µM; 340,000 tested, 0.99% active; recombinant PAFAH2, FP-rhodamine activity probe, fluorescence polarization; Q99487;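 active = inhibition above the mean over all tested compounds plus 3 SD, cut at about 30% in these data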;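 note: inhibitors block probe labeling of enzyme so polarization drops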
# PAFAH1B3 FP inh – inhibitors of human PAFAH1B3; inhibition, % at 3.39 µM; recombinant PAFAH1B3, FP-rhodamine probe, fluorescence polarization; 340,000 tested, 0.28% active;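 active = inhibition above the screen-wide average of all tested compounds plus 3 SD, cut at about 25% in these data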
# Target sequence (Q15102 whole entry, looked up): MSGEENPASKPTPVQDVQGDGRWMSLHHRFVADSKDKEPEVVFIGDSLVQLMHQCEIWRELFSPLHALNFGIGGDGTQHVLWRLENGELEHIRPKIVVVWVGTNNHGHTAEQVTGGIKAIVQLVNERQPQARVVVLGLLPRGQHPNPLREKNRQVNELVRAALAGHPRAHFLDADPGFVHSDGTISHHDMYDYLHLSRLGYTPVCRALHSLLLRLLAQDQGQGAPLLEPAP
# Numbers stand for hits; 0 = inactive; - = no result shown.
SMILES,pPAFAH inh,PAFAH1B2 FP inh,TCR-CD3 inh,PAFAH2 FP inh,PAFAH1B3 FP inh
O=c1[nH]c(=S)n(Cc2ccc(F)cc2)c(O)c1C=NCC1CCCO1 (stereo not drawn),0,34.4,0,0,0
CC(C)C[C@H]1C(=O)N2CCCC2[C@]2(O)O[C@](NC(=O)[C@@H]3C=C4c5cccc6[nH]cc(c56)CC4N(C)C3)(C(C)C)C(=O)N12 (stereo partly drawn),0,0,-,0,39
O=C(COc1ccccc1)Nc1ccc(Cl)cc1C(=O)c1ccccc1,0,0,0,0,0
Cc1ccc(S(=O)(=O)NP(=O)(Oc2ccccc2)Oc2ccccc2)cc1,0,46,0,0,0
CC(C)C(CN1CCC(C)(c2cccc(O)c2)[C@@H](C)C1)NC(=O)C1Cc2ccc(O)cc2CN1 (stereo partly drawn),-,-,0,-,-
CC1CCC(C)(NS(=O)(=O)OCC(Cl)(Cl)Cl)CC1 (stereo not drawn),33,45,0,0,0
N#Cc1ccc2nc(-c3ccc(CN4CCC(n5c(=O)[nH]c6cc(Cl)ccc65)CC4)cc3)c(-c3ccccc3)nc2c1,-,-,0,-,-
CC(C)OCCCNC(=O)c1c(N)n(CC2CCCO2)c2nc3ccccc3nc12 (stereo not drawn),0,26,0,0,55
O=C(Nc1ccccc1)N1Cc2cc(Br)ccc2-n2nncc2C1,-,-,0,-,-
COC(=O)C1=C(c2ccc(C(C)=O)cc2)C[C@@H]2CC[C@H]1N2C(=O)NCc1ccc(C(F)(F)F)cc1,0,35,-,0,0
COc1cc2c(cc1O)C[C@H]1NCCc3cc4c(c-2c31)OCO4,25,0,0,0,0
Cn1c(O)c(/C=C2\N=c3ccccc3=C2CCNC(=S)NC2CC2)c(=O)n(C)c1=O,0,56.1,0,0,0
Cc1ccc2c(c1)cc1c(=O)n(CC(=O)N3CCC4(CC3)OCCO4)nc(C)n12,25.6,0,0,0,0
CCCOc1ccccc1C1SCC(=O)Nc2c1c(=O)[nH]n2C(C)CCC (stereo not drawn),0,0,0,0,0
COc1cccc(-n2c(/C=C/c3ccc(O)c(O)c3)nc3ccccc3c2=O)c1,33.1,0,0,0,0
CCc1cc(OC)c(CCN)cc1OC,-,-,0,-,-
O=[N+]([O-])c1cccc(O)c1,0,0,0,0,0
ClC1C(Cl)C(Cl)C(Cl)C(Cl)C1Cl (stereo not drawn),0,0,0,0,0
O=C(NC1CCCCC1)N1Cc2ccc(Br)cc2-n2nncc2C1,-,-,0,-,-
ClC(Cl)=C(c1ccc(Cl)cc1)c1ccc(Cl)cc1,0,24.6,0,0,0
O=c1[nH]c(=S)n(C2CC2)c(O)c1C=NCC1CCCO1 (stereo not drawn),0,0,0,0,0
O=C(N/N=C/c1c(O)n(Cc2ccc(F)cc2)c(=O)[nH]c1=O)c1ccccc1O,32,35,0,0,0
CCOC(=O)c1c(-n2c(C)cc(C=C3C(=O)NC(=S)NC3=O)c2C)sc2c1CCCC2,25,0,-,0,0
Cn1c(O)c(/C=C2\C=c3ccccc3=NC2=O)c(=O)n(C)c1=O,-,0,0,0,0
O=[N+]([O-])c1cc(S(=O)(=O)c2ccc(O)c([N+](=O)[O-])c2)ccc1O,28,0,0,39,29
SMILES,pPAFAH inh,PAFAH1B2 FP inh,TCR-CD3 inh,PAFAH2 FP inh,PAFAH1B3 FP inh
COc1ccc(Cn2c(O)c(/C=N/NC(=O)c3ccccc3)c(=O)[nH]c2=O)cc1,0,0,0,0,0
CCCC(C)n1[nH]c(=O)c2c1NC(=O)CSC2c1ccc(OC)cc1 (stereo not drawn),28.3,0,0,0,0
CCOC(=O)c1ccc2[nH]c(-c3ccc(S(=O)(=O)F)cc3)cc(=O)c2c1,28,0,0,0,0
CCN1C(=O)C(=C/C=C/c2ccco2)C(=O)N(CC)C1=S,0,0,0,0,0
COc1cc(C=C2C(=O)NC(=O)NC2=O)ccc1OCc1ccc([N+](=O)[O-])cc1,-,26,0,0,0
O=C1NC(=O)[C@]2(Cc3ccccc3N3CCN(c4ccccc4)CC32)C(=O)N1c1ccccc1 (stereo partly drawn),28,0,0,0,0
O=c1[nH]c(=S)n(Cc2ccc(F)cc2)c(O)c1/C=N/N1CCCCC1,0,31.8,0,0,0
COc1ccccc1N1C(=O)NC(=O)/C(=C\c2cnn(-c3ccccc3)c2)C1=O,0,0,0,0,0
Cc1ccc(S(=O)(=O)N2CCN(C(=O)COC(=O)Cc3ccccc3)CC2)c(C)c1,31,0,0,0,0
CC1CC(OP(O)(=S)c2ccc(N(C)C)cc2NC(=O)c2cccs2)CC(C)(C)C1 (stereo not drawn),0,40.0,0,0,0
O=C(NCCN1CCC2(CC1)C(=O)NCN2c1ccccc1)c1cc(C(F)(F)F)ccc1C(F)(F)F,-,-,0,-,-
O=P(NS(=O)(=O)c1ccc(Br)cc1)(Oc1ccccc1)Oc1ccccc1,0,78,0,0,0
C[C@]12CCC3C(C1CCC2=O)[C@H](O)C[C@H]1C[C@@H](O)CC[C@]31C (stereo partly drawn),0,0,0,0,0
O=C(c1ccc(N2CCCCC2)c([N+](=O)[O-])c1)N1CCC2(CC1)OCCO2,34.2,0,0,0,0
CCn1nc(-c2cccs2)nc2c(=O)n(C)c(=O)nc1-2,-,47.3,-,55.5,73.7
Cc1c2cnn(CC(=O)N3CCC4(CC3)OCCO4)c(=O)c2c(C)n1Cc1cccc(Cl)c1,0,0,0,0,0
CN(C)[C@@H]1C(=O)C(C(N)=O)=C(O)[C@@]2(O)C(=O)C3=C(O)c4c(O)ccc(Cl)c4[C@@](C)(O)[C@H]3C[C@@H]12,30,0,0,0,0
COc1ccc(N2CC2c2ccncc2)cc1 (stereo not drawn),0,0,0,0,0
COC(=O)C1=C(c2ccc(OCc3ccccc3)cc2)C[C@@H]2CC[C@H]1N2C,-,-,0,-,-
O=C(O)c1ccc(-n2c(O)c(/C=C3\C=Nc4ccccc43)c(=O)[nH]c2=O)cc1,0,0,0,0,0
CCOC(=O)c1c(N)n(Cc2ccco2)c2nc3ccccc3nc12,0,0,0,0,0
O=C(N/N=C/c1c(O)n(Cc2ccccc2)c(=O)[nH]c1=O)c1ccccc1O,0,34,74,47,33
CCOCCCn1c(N)c(C(=O)Nc2sc3c(c2C(=O)OC)CCCC3)c2nc3ccccc3nc21,0,31.1,0,35.5,51.9
CC[C@@H]1c2ccccc2[C@@H]2CC[C@H]1N2c1ccccc1,-,-,0,-,-
Cc1ccc(OC(=O)N(C)C[C@H]2OCc3cnnn3CCCC(=O)N([C@H](C)CO)C[C@H]2C)cc1,-,-,0,-,-
N#Cc1ccc(NC(=S)N2Cc3ccc(Br)cc3-n3nncc3C2)cc1,-,-,0,-,-
O=C1NC(=O)C(=Cc2ccc(Oc3ccc([N+](=O)[O-])cc3)cc2)C(=O)N1,0,0,-,0,0
CCc1ccc2nc(N3CCC(C(=O)N4CCC5(CC4)OCCO5)CC3)sc2c1,29,0,0,0,0
Nc1ccc2cc(Br)ccc2c1,0,54,0,0,0
COC(=O)C1=C(c2ccc(OC(F)(F)F)cc2)C[C@@H]2CC[C@H]1N2C(=O)NCCNC(C)=O,0,0,0,0,0
